In the library only some 0.2% were active in any assay of this set; here they are far more common.
Bcl-2 Bim block = human Bim-Bcl-2 interaction inhibition; P10415; Bead-based flow cytometry, Bim peptide-Bcl-2 binding; inhibition, % at 10 µM; 0.06% of 190,000 active; AID 950; in the data active = inhibition above about 40%
Target sequence (P10415 whole entry, looked up): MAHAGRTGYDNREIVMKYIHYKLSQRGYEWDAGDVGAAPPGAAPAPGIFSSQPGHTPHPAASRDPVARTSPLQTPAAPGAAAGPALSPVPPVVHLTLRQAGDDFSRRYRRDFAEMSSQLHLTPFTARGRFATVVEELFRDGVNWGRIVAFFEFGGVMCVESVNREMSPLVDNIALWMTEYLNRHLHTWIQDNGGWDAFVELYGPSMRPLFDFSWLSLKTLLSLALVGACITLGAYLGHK
Bcl-B Bim block = inhibitors of Bim-Bcl-B interaction, human; 0.073% of 190,000 active; inhibition, % at 10 µM; bead-based flow cytometry, Bim peptide-Bcl-B binding
Target sequence (Q9HD36 whole entry, looked up): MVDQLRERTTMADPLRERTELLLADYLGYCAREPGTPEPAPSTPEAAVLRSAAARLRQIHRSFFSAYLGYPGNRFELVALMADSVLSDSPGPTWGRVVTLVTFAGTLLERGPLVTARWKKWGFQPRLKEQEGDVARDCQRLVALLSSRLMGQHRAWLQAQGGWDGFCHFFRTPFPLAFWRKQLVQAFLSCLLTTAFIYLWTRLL
Bfl-1 Bim block = human Bim-Bfl-1 interaction inhibition. Q16548. Bead-based flow cytometry, Bim-Bfl-1 binding inhibition. inhibition, % at 10 µM. 0.12% of 190,000 active
Bim-Bcl-XL = inhibitors of Bim-Bcl-XL interaction, human | Q07817 | Bim peptide-Bcl-XL binding, bead flow cytometry, fluorescence | inhibition, % at 10 µM | 0.04% of 190,000 active
Bim-Bcl-W = disrupts Bim peptide binding to human Bcl-W. Q92843. bead-based flow cytometry. inhibition, % at 10 µM. 0.02% of 190,000 active. AID 952;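 note: higher means less fluorescent Bim peptide bound to Bcl-W beads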
Each line names hits and unclear results; the compound was inactive in the other large screens. Cut-off read from the data, not from the text of the source, unless noted: active = inhibition above about 40%.

CCOC(=O)C1=C(O)/C(=C\c2ccc(OC)c(OC)c2)N=C1C	none
Cc1ccc(-c2nnc(Cc3ccc(Cl)cc3)o2)cc1	Bcl-2 Bim block 92.0, Bcl-B Bim block 87.0, Bfl-1 Bim block 67.0
Cc1ccc(Nc2nc(CSc3nnc(-c4cccnc4)n3-c3ccccc3C)cs2)cc1	Bfl-1 Bim block 42.0
NC(=O)c1sc2nc3c(c(-c4ccco4)c2c1N)CCC3	none
COc1cc(C2Nc3cccc4cccc(c34)N2)ccc1OC(C)=O	Bfl-1 Bim block 43.0
CCOC(=O)C1=C(CC)Nc2ccccc2N=C1NC(=O)c1ccc(S(=O)(=O)N(C)C)cc1	none
CC1N(C)c2cc(NC(=O)c3cccs3)c(P(=O)(Nc3ccc([N+](=O)[O-])cc3)N3CCOCC3)cc2C1(C)C (configuration not stated)	none
O=C(CCc1ccccc1)N1CCN(c2ccccn2)CC1	Bcl-B Bim block 43.0
CC(NCc1ccc(-c2ccccc2)cc1)C(O)c1ccccc1 (configuration not stated)	Bim-Bcl-XL 40.0
CCCCCCc1c(C)nc(-n2[nH]c(C)c(CCO)c2=O)[nH]c1=O	none
O=C(CCc1cnccn1)NC1CCCc2c1cnn2-c1ccc(F)cc1F (configuration not stated)	none
Cn1nnc2cc(C(=O)Nc3ccc(Cl)cc3)ccc21	none
COc1cccc(NC(=O)CSc2nncn2N)c1	Bfl-1 Bim block 41.0
CCOC(=O)CC(=O)CSc1nc(N)c(C#N)c(-c2ccc(F)cc2)c1C#N	none
COc1ccc(CC(=O)OCC(=O)NCc2ccccc2Cl)cc1	none
CCN1/C(=C\c2ccc3cc(C)ccc3[n+]2CC)Sc2cc(C)c(C)cc21	none
COc1ccccc1Cn1nnc2c(=O)[nH]c(C3CCN(C(=O)c4ccc(F)cc4)CC3)nc21	Bcl-B Bim block 57.0
Nc1c(C(=O)NC2CC2)sc2nc3c(c(-c4ccco4)c12)CC/C3=C/c1ccco1	Bcl-2 Bim block 43.0, Bfl-1 Bim block 56.0
O=C(NNc1nc(=O)c2cccnc2s1)c1ccccc1O	none
COc1ccc2c3c(cccc13)C(=O)N(O)C2=O	none
CC(=O)Nc1ccc(Sc2ncccc2C(=O)Nc2ccc(F)cc2)cn1	none
CCOC(=O)/C(C#N)=C1\CC2CCC1(C)C2(C)C (configuration not stated)	none
C=CCn1c(O)c(N=NC(=O)c2ccc3c(c2)OCO3)c2ccccc21	none
CN(C)S(=O)(=O)c1cccc(C(=O)OCC(=O)c2ccc3c(c2)NC(=O)CO3)c1	Bcl-B Bim block 43.0
Cc1c(N=C2C=C(Br)C(=O)C(Br)=C2)c(=O)n(-c2ccccc2)n1C	none
O=C(NC1=C(Nc2ccc(Cl)cc2)C(=O)c2ccccc2C1=O)c1ccccc1	none
CCN(CC)CCN(C(=O)c1ccc(N2C(=O)CCC2=O)cc1)c1nc2cc3c(cc2s1)OCCO3	Bcl-2 Bim block 43.0
CCOc1cc(/C=C2/N=C(C)C(C(=O)OC)=C2O)ccc1O	Bcl-2 Bim block 59.0, Bcl-B Bim block 44.0, Bfl-1 Bim block 58.0, Bim-Bcl-W 59.0
O=C(Nc1ccc2nc(-c3ccco3)c(-c3ccco3)nc2c1)N1CCCCCC1	Bfl-1 Bim block 54.0
O=C(NC1=C(NC2CCS(=O)(=O)C2)C(=O)c2ccccc2C1=O)c1ccccc1 (configuration not stated)	Bfl-1 Bim block 56.0
COc1ccccc1Cn1nnc2c(=O)[nH]c(C3CCN(C(=O)c4ccc(C)cc4)CC3)nc21	Bcl-B Bim block 50.0
CCOC(=O)C1=C(CC)Nc2ccccc2N=C1NC(=O)c1ccc(S(=O)(=O)N2CCOCC2)cc1	Bcl-2 Bim block 78.0, Bcl-B Bim block 75.0, Bfl-1 Bim block 57.0
COc1cc2c(cc1OC)C(c1ccccc1F)OC(=O)C2 (configuration not stated)	Bcl-2 Bim block 98.0, Bcl-B Bim block 97.0, Bfl-1 Bim block 59.0, Bim-Bcl-XL 72.0, Bim-Bcl-W 89.0
Cc1c(N=C2C=CC(=O)c3ccccc32)c(=O)n(-c2ccccc2)n1C	Bfl-1 Bim block 53.0
Cc1ccc(C(=O)N/N=C2/NC(=O)CC(C(=O)Nc3ccccc3)S2)cc1 (configuration not stated)	Bim-Bcl-XL 40.0
COC(=O)c1nnn(CC(=O)Nc2cccc(Cl)c2C)c1C(=O)OC	none
CCOc1ccc(NC(=O)CN(C)c2nnnn2-c2ccccc2)cc1OCC	none
O=C(c1ccc(S(=O)(=O)c2ccccc2Cl)c([N+](=O)[O-])c1)N1CCN(Cc2ccccc2)CC1	none
Cc1cc(C)nc(SCc2cc(=O)c(OC(=O)c3ccc(Cl)c([N+](=O)[O-])c3)co2)n1	Bim-Bcl-XL 52.0
CC(C)(C)C1CCC(=NNC(=O)c2cc3c(s2)CCCC3)CC1 (configuration not stated)	Bfl-1 Bim block 44.0, Bim-Bcl-XL 43.0, Bim-Bcl-W 41.0
COc1ccc(COC(=O)NNC(=O)c2ccccc2Cl)cc1	Bcl-2 Bim block 83.0, Bcl-B Bim block 83.0, Bfl-1 Bim block 66.0
CCSc1ccccc1C(=O)Nc1ccc(S(=O)(=O)NC(C)=O)cc1	none
Cc1nc2ccc(NC(=O)N3CCCCC3)cc2nc1C	none
CCOC(=O)C(C(=O)OCC)c1cc(Br)c2noc3c2c1C(=O)c1ccccc1-3	Bfl-1 Bim block 43.0, Bim-Bcl-W 43.0
COC(=O)c1ccc(C2Nc3cccc4cccc(c34)N2)cc1	none
COc1ccc(C(=O)Nc2ccc(C(=O)OCC(=O)c3cccc4ccccc34)cc2)cc1	Bcl-B Bim block 83.0 (no result: Bcl-2 Bim block)
CC(O)CNCc1ccc(-c2ccccc2)cc1 (configuration not stated)	none
CN(C)c1ccc(NC2=C(Cl)C(=O)c3ccccc3C2=O)cc1	Bfl-1 Bim block 71.0, Bim-Bcl-W 48.0
O=c1[nH]c(SCc2nc3ccccc3c(=O)n2-c2ccccc2C(F)(F)F)nc2ccccc12	Bim-Bcl-XL 41.0
O=C(/C=C/c1ccc(S(=O)(=O)N2CCOCC2)cc1)NC(=S)Nc1ccc(Cl)cc1Cl	none
CCC1=NNc2cccc3c(OC)ccc1c23	Bcl-2 Bim block 64.0, Bcl-B Bim block 100.0, Bfl-1 Bim block 56.0, Bim-Bcl-XL 75.0, Bim-Bcl-W 66.0
OCCN1CCN(CCCc2c3c(cc4c2CCC4)CCC3)CC1	Bcl-B Bim block 61.0
CCC(=O)Nc1ccccc1C(=O)OCC(=O)c1cccc2ccccc12	none
COc1cc(C2Nc3cccc4cccc(c34)N2)cc(OC)c1O	Bfl-1 Bim block 57.0, Bim-Bcl-W 42.0
COc1ccc(C(C)=O)cc1COC(=O)CCCN1C(=O)c2ccccc2C1=O	none
Cc1ccccc1-n1c(SCc2csc(Nc3ccccc3)n2)nnc1-c1cccnc1	none
COc1cc2c(cc1OC)C(C(=O)N1CCCCC1)C(c1ccccc1F)N(C)C2=O (configuration not stated)	none
O=C(NN=C1CCC(c2ccccc2)CC1)c1cc2c(s1)CCCC2 (configuration not stated)	none
CCOC(=O)C1CCN(C(=O)Nc2ccc3nc(-c4ccco4)c(-c4ccco4)nc3c2)CC1	Bfl-1 Bim block 60.0
Cc1ccccc1-n1c(SCc2cccc(F)c2)nc2[nH]ncc2c1=O	Bfl-1 Bim block 44.0
CCCCOC(=O)c1nc(Cl)c(Cl)c(N)c1Cl	Bcl-B Bim block 42.0

Screens deposited in PubChem by NMMLSC.
